Test results reported in PubChem BioAssay (Tox21).
“And” between values parts separate entries of the source, which are not always exact repeats. Equal values may be shown once. Inconclusive results are not listed. The source holds several records for some structures; these can differ, active in one and inactive in another. The source made the active and inactive calls. Unless noted, calls come from the whole dose curve; as a rule, active = well fitted curve in the direction sought with a large enough effect in the repeat runs; inconclusive = weak or mixed curves; inactive = no such curve, though single readings can be large; an effect the other way counts as inactive or inconclusive.

Experiments:
[1] = qHTS assay to test for compound auto fluorescence at 460 nm (blue) in HEK293 cell free culture (AID 720681)
Outline: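 Blue fluorescence (Ex 405/Em 460 nm, triamterene-equivalent) was read immediately after pin transfer of compound or DMSO into medium (DMEM, 10% FBS) without cells.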

[2] = qHTS assay to test for compound auto fluorescence at 590 nm (red) in HEK293 cell free culture (AID 720683)
Outline: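 Red-channel autofluorescence of compounds in culture medium (DMEM, 10% FBS), no cells, measured at 540/590 nm. Rose Bengal sodium is the reference fluorophore for equivalence.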

[3] = qHTS assay for identifying genotoxic compounds that show differential cytotoxicity against isogenic chicken DT40 cell lines with known DNA damage response pathways - Rad54/Ku70 mutant cell line (AID 743015); note: nearly all actives have a fitted effect of over 60% in size; note: potency is the fitted concentration of half-maximal effect
[4] = qHTS assay to identify small molecule antagonists of the androgen receptor (AR) signaling pathway using the MDA cell line - cell viability counter screen (AID 743041; note: nearly all actives have a fitted effect of over 45% in size; note: potency is the fitted concentration of half-maximal effect)
Outline: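 Using the breast carcinoma line MDA-kb2 AR-luc, test chemicals were co-incubated with R1881 for 16 h; CellTiter-Fluor reagent, added at 15.5 h, provided a fluorescence measure of live cells.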

[5] = qHTS assay to identify small molecule antagonists of the thyroid receptor (TR) signaling pathway - cell viability counter screen (AID 743064); note: nearly all actives have a fitted effect of over 50% in size; note: potency is the fitted concentration of half-maximal effect
Outline: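 Fluorescence from CellTiter-Fluor, added after 23.5 h exposure at 37 °C, reported viability of GH3.TRE-Luc cells co-treated with compound and 1 nM T3. Measured in the same wells as the luciferase TR readout.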

[6] = qHTS assay to identify small molecule antagonists of the estrogen receptor alpha (ER-alpha) signaling pathway - cell viability counter screen (AID 743074; calls by dose curve;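 note: HEK293 cells carrying ER-alpha-UAS-bla reporter stimulated with 17beta-estradiol; nearly all actives have a fitted effect of over 45% in size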; note: potency is the fitted concentration of half-maximal effect)
[7] = molecular target: Estrogen receptor (Homo sapiens) (UniProt P03372); assay: qHTS assay to identify small molecule agonists of the estrogen receptor alpha (ER-alpha) signaling pathway (AID 743075; calls by dose curve;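 note: HEK293 GripTite cells with ER-alpha and UAS-driven beta-lactamase reporter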; note: potency is the fitted concentration of half-maximal effect)
Sequence of Estrogen receptor (Homo sapiens) (P03372 whole entry, looked up): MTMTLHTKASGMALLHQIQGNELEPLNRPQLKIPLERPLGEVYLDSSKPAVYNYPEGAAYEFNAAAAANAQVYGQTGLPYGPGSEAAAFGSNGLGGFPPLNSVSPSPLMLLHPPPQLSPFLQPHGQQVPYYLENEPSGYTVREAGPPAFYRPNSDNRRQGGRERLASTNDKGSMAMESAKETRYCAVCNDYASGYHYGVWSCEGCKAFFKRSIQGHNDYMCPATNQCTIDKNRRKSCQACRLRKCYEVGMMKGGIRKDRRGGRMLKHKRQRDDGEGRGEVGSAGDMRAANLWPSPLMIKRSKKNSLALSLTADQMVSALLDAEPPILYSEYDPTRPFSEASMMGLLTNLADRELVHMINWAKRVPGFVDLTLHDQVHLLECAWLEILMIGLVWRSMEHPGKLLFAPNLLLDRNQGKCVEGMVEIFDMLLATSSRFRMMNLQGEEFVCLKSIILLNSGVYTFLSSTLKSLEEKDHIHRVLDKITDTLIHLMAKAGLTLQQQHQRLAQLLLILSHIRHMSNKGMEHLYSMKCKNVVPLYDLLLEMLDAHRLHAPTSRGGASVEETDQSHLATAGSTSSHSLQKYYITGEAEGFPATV

[8] = qHTS assay to identify small molecule antagonists of the estrogen receptor alpha (ER-alpha) signaling pathway using the BG1 cell line - cell viability counter screen (AID 743081);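 note: compound given together with 17beta-estradiol as the ER stimulus; series mostly up to about 70 µM; nearly all actives have a fitted effect of over 45% in size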
[9] = qHTS assay to identify small molecule that activate the aryl hydrocarbon receptor (AhR) signaling pathway - cell viability counter screen (AID 743086); note: nearly all actives have a fitted effect of over 45% in size; note: potency is the fitted concentration of half-maximal effect
Outline: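 Cytotoxicity counter screen: CellTiter-Fluor signal (30 min, 37 C) in 4000 HepG2 cells/well carrying the DRE-luciferase reporter, following 24 h compound exposure at 37 C.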

[10] = qHTS assay for small molecule agonists of the p53 signaling pathway (AID 651631; calls by dose curve; note: nearly all actives have a fitted effect of over 15% in size)
Outline: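 Read-out is beta-lactamase FRET fluorescence measured 2 h after substrate addition at room temperature, in HCT-116 cells with a p53 response element-driven reporter exposed to compounds for 16 h at 37 °C.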

[11] = qHTS assay for small molecule agonists of the p53 signaling pathway - cell viability (AID 651633; calls by dose curve; note: nearly all actives have a fitted effect of over 30% in size; note: potency is the fitted concentration of half-maximal effect)
Outline: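 Viability counter-read: CellTiter-Glo luminescence (30 min, room temperature) in the same p53RE-bla plates. These plates had been exposed to compounds for 16 h at 37 C.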

[12] = qHTS assay for identifying genotoxic compounds that show differential cytotoxicity against isogenic chicken DT40 cell lines with known DNA damage response pathways - wild type cell line (AID 743012); note: nearly all actives have a fitted effect of over 60% in size; note: potency is the fitted concentration of half-maximal effect
Outline: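 Luminescent ATP viability signal (CellTiter-Glo, 30 min RT) recorded after wild type DT40 cells were incubated with compounds for 40 h at 37 C/5% CO2.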

[13] = qHTS assay for identifying genotoxic compounds that show differential cytotoxicity against isogenic chicken DT40 cell lines with known DNA damage response pathways - Rev3 mutant cell line (AID 743014); note: nearly all actives have a fitted effect of over 55% in size; note: potency is the fitted concentration of half-maximal effect
[14] = qHTS assay to identify small molecule antagonists of the thyroid receptor (TR) signaling pathway (AID 743065); note: nearly all actives have a fitted effect of over 55% in size; note: potency is the fitted concentration of half-maximal effect
Outline: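 Antagonism measured as loss of luciferase signal in GH3 cells stably carrying a TRE-luciferase reporter, co-treated with compound and T3 (1 nM final) for 23.5 h at 37 C. Viability was read in the same well by CellTiter-Fluor.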

[15] = system: thyroid hormone receptor (rat, GH3 cells); assay: qHTS assay to identify small molecule agonists of the thyroid receptor (TR) signaling pathway (AID 743066; calls by dose curve)
[16] = molecular target: Estrogen receptor (Homo sapiens) (UniProt P03372); assay: qHTS assay to identify small molecule agonists of the estrogen receptor alpha (ER-alpha) signaling pathway using the BG1 cell line (AID 743079); note: nearly all actives have a fitted effect of over 20% in size; note: potency is the fitted concentration of half-maximal effect
[17] = qHTS assay to identify small molecule antagonists of the estrogen receptor alpha (ER-alpha) signaling pathway using the BG1 cell line (AID 743080; calls by dose curve;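 note: BG1 cells stimulated with 17beta-estradiol alongside compound; nearly all actives have a fitted effect of over 25% in size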; note: potency is the fitted concentration of half-maximal effect)
Outline: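 BG1-Luc-4E2 cells (endogenous full-length ER-alpha, stable 4×ERE-luciferase) were starved 5 days in phenol-red-free medium with 10% charcoal-stripped FBS, plated 24 h, then given compound plus 17beta-estradiol for 21.5 h at 37 C; ONE-Glo luminescence read after 30 min.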

[18] = molecular target: Peroxisome proliferator-activated receptor gamma (Homo sapiens) (UniProt P37231); assay: qHTS assay to identify small molecule agonists of the peroxisome proliferator-activated receptor gamma (PPARg) signaling pathway (AID 743094; active = well fitted activation curve with a large enough effect in the signal ratio in the repeat runs, not every such curve was filed as active; the % refers to the signal ratio)
Sequence of Peroxisome proliferator-activated receptor gamma (Homo sapiens) (P37231 whole entry, looked up): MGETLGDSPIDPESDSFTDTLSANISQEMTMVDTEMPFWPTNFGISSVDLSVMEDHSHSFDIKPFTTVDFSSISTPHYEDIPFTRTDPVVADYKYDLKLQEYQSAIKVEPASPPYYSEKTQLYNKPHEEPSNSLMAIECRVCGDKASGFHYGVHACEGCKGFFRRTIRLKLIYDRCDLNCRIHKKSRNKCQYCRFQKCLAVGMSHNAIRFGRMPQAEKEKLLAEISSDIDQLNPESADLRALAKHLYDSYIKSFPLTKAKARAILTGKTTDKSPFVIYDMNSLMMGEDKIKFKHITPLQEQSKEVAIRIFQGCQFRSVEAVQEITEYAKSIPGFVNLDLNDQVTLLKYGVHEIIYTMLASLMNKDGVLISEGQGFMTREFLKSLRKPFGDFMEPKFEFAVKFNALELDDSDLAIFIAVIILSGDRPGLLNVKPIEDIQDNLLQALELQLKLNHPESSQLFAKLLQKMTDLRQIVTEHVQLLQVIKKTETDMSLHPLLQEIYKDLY
Outline: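 Reporter activation was scored by fluorescence of cleaved LiveBLAzer B/G substrate (1 h, room temperature) in PPARg-bla HEK293H cells previously treated 17 h at 37C with DMSO-dissolved compounds.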

[19] = molecular target: Nuclear receptor subfamily 1 group I member 2 (Homo sapiens) (UniProt O75469); assay: CYP3A4 induction through human pregnane X receptor (PXR) by small molecules, qHTS assay (AID 1346984); note: nearly all actives have a fitted effect of over 40% in size
Outline: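 Induction measured in HepG2-based DPX-2 cells co-expressing human PXR and a CYP3A4 promoter-driven luciferase. After a 24-hour compound exposure, cells received CYP3A4 luciferin substrate at 3uM final for 3 hours, and light output was then recorded.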

[20] = qHTS assay to identify small molecule antagonists of the androgen receptor (AR) signaling pathway - cell viability counter screen (AID 743033; note: nearly all actives have a fitted effect of over 45% in size)

Measured: Potency

O.O.O.O=C([O-])C(O)C(O)C(=O)[O-].O=C([O-])C(O)C(O)C(=O)[O-].[K+].[K+].[Sb].[Sb] (stereo not given)
inactive: [1] | [2] | [6] | [7] | [8] | [9]
active: [3] 11.9 µM | [4] 18.8 µM | [5] 29.8 µM

Clc1ccc(Cl)c(Cl)c1Cl
inactive: [10]

Cc1ccccc1-n1c(C)nc2ccccc2c1=O
inactive and 53.9 µM (active): [16]
inactive: [10] | [11] | [1] | [2] | [4] | [14] | [15] | [6] | [7] | [17] | [8] | [18] | [19]
active: [12] 42.8 µM | [13] 53.9 µM | [3] 60.4 µM
inactive and 24.1 µM (active): [5] | [9]

C[C@H]1CC[C@]2(NC1)O[C@H]1C[C@H]3[C@@H]4CC[C@H]5C[C@@H](O)CC[C@]5(C)[C@H]4CC[C@]3(C)[C@H]1[C@@H]2C
inactive: [10] | [1] | [2] | [12] | [3] | [20] | [4] | [15] | [6] | [7] | [16] | [17] | [8] | [9] | [18] | [19]
active: [14] 26.6 µM

CC(C)(C)OCC1CO1 (stereo not given)
inactive: [10]

CC1(C)S[C@@H]2[C@H](N)C(=O)N2[C@H]1C(=O)O
inactive: [10] | [11] | [1] | [2] | [12] | [13] | [3] | [20] | [4] | [5] | [14] | [15] | [6] | [7] | [16] | [17] | [8] | [9] | [18] | [19]

CCN(CC)/[N+]([O-])=N/O
inactive: [11] | [1] | [2] | [4] | [5] | [14] | [15] | [6] | [8] | [9]

COc1cc(C[C@H](C)N)c(OC)cc1C
inactive: [1] | [2] | [3] | [20] | [5] | [15] | [6] | [7] | [16] | [17] | [9] | [18]

C=CCOc1c(Br)cc(C(C)(C)c2cc(Br)c(OCC=C)c(Br)c2)cc1Br
inactive: [10]

O=C1CCO1
inactive: [11] | [1] | [12] | [13] | [3] | [20] | [4] | [5] | [14] | [15] | [7] | [16] | [17] | [8] | [9] | [18] | [19]

Cc1ccc(C)cc1
inactive: [10]

CC(=O)[C@H]1CC[C@H]2[C@@H]3CC[C@@H]4C[C@H](O)CC[C@]4(C)[C@H]3CC[C@]12C
inactive: [10] | [1] | [12] | [3] | [20] | [4] | [15] | [6] | [8] | [9] | [18] | [19]
active: [14] 13.3 µM | [7] 26.8 µM [activator] | [16] 29.8 µM

COc1ccc(C)cc1N
inactive: [10]

COc1ccc2c3c1O[C@H]1[C@@H](O)C=C[C@H]4[C@@H](C2)NCC[C@@]341
inactive: [10] | [11] | [12] | [13] | [3] | [4] | [5] | [14] | [15] | [6] | [7] | [16] | [17] | [8] | [9] | [18] | [19]

CNC(=O)Oc1ccc2c(c1)[C@]1(C)CCN(C)[C@@H]1N2C
inactive: [10]

CCCCCc1cc(O)c2c(c1)OC(C)(C)c1ccc(C)cc1-2
active: [11] 11.9 µM | [12] 9.44 µM | [3] 11.9 µM | [5] 13.3 µM | [14] 13.3 µM | [6] 23.9 µM | [17] 29.8 µM
inactive: [2] | [20]

O=C(Cl)c1cccc(C(=O)Cl)c1
inactive: [10]

CCC(=O)O[C@@](Cc1ccccc1)(c1ccccc1)[C@@H](C)CN(C)C
inactive: [10] | [11] | [1] | [2] | [12] | [13] | [3] | [4] | [14] | [15] | [6] | [9] | [19]
